Data as given in PubChem BioAssay AID2561 (National Center for Advancing Translational Sciences (NCATS), 2010).
Inconclusive results are not listed. Active and inactive are the calls of the source. The call rests on the fitted dose curve; in most records, active means well fitted inhibition curve with a large enough effect; inconclusive means small, poorly fitted or top-dose-only effect, or effect the other way; inactive means flat fitted curve, though single readings scatter.

These compounds were tested against Pyruvate kinase (Leishmania mexicana) (UniProt Q27686) (assay: Confirmation Assay for Inhibitors of Leishmania Mexicana Pyruvate Kinase (LmPK): for Probe SAR). Conditions: purified LmPK, ATP generation, Kinase-Glo luminescence; series mostly up to 57.5 µM; activity change, negative = inhibition: at the top concentration.
Pyruvate kinase (Leishmania mexicana), sequence (Q27686 whole entry, looked up): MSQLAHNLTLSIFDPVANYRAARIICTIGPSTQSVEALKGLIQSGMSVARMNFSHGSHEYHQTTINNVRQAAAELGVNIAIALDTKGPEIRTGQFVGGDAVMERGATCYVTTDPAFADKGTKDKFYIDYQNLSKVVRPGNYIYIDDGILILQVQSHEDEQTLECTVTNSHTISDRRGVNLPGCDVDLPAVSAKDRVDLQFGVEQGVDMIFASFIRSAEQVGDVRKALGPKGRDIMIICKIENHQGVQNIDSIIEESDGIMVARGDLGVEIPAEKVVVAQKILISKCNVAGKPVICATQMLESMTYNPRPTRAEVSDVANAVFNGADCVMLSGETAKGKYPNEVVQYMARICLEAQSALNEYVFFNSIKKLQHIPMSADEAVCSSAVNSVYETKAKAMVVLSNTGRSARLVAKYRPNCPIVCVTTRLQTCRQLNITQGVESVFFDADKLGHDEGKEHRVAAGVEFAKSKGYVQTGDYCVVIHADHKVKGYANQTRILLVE
In short: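 Purified L. mexicana pyruvate kinase (0.1 nM) with 0.5 mM PEP and 0.1 mM ADP in pH 7.2 imidazole buffer, 1 h at RT. ATP formed measured by Kinase-Glo luminescence; normalized to uninhibited and no-enzyme wells.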
Potency means the concentration at half of the fitted maximal effect.
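Wherever activity change, negative = inhibition is given: plate controls were uninhibited enzyme for no effect and no enzyme wells for full effect.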

**Q.** Which “activity change, negative = inhibition” value does the source give for Cc1ccc(NS(=O)(=O)c2ccc3[nH]c(=O)[nH]c3c2)cc1C here?
**A.** 0.937% (inactive)

**Q.** How did the “activity change, negative = inhibition” value turn out when Cc1cc(C)c2[nH]c(C3C(=O)c4ccccc4C3=O)cc(=O)c2c1 was run?
**A.** -9.19% (inactive)

**Q.** How did the “activity change, negative = inhibition” value turn out when O=C1NS(=O)(=O)c2cscc21 was run?
**A.** 2.97% (inactive)

**Q.** COc1cccc2ccc(C3C(=O)c4ccccc4C3=O)nc12 was tested. Which “activity change, negative = inhibition” value did it give?
**A.** -3.4% (inactive)

**Q.** How did the “activity change, negative = inhibition” value turn out when COc1ccc(NS(=O)(=O)c2ccccc2)cc1NS(=O)(=O)c1ccccc1 was run?
**A.** 31.7% (inactive)

**Q.** For CCOc1ccc2[nH]c(C3C(=O)c4ccccc4C3=O)cc(=O)c2c1, which “activity change, negative = inhibition” value is on record?
**A.** -13.9% (inactive)

**Q.** For Cc1ccc(NS(=O)(=O)c2ccc3c(c2)NC(=O)CO3)cc1C, which “activity change, negative = inhibition” value is on record?
**A.** 18.8% (inactive)

**Q.** With O=C1c2ccccc2C(=O)N1c1ccc2ncccc2c1 as the compound, how does the “activity change, negative = inhibition” value read?
**A.** 6.91% (inactive)

**Q.** Cn1c2cc(S(C)=O)sc2c2cnn(Cc3cccc(N)c3)c(=O)c21 (stereo not given) was tested. Which “activity change, negative = inhibition” value did it give?
**A.** 4.83% (inactive)

**Q.** For CC(C)(C)c1ccc(SC2=NS(=O)(=O)c3ccccc32)cc1, which Potency is on record?
**A.** 3.26 µM (active)

**Q.** With O=C1CCc2cc(S(=O)(=O)NCc3ccccc3)ccc2N1 as the compound, how does the “activity change, negative = inhibition” value read?
**A.** 12.8% (inactive)

**Q.** Which “activity change, negative = inhibition” value does the source give for Cc1ccc(NS(=O)(=O)c2ccc(N3CCCC3=O)cc2)cc1C here?
**A.** 4.2% (inactive)

**Q.** For Cc1ccc(NS(=O)(=O)c2cc3c(cc2Cl)CCC(=O)N3)cc1C, which “activity change, negative = inhibition” value is on record?
**A.** 2.41% (inactive)

**Q.** For O=S1(=O)N=C(N2CCOCC2)c2ccccc21, which “activity change, negative = inhibition” value is on record?
**A.** 14.8% (inactive)

**Q.** How did the “activity change, negative = inhibition” value turn out when O=C1c2ccccc2C(=O)N1c1ccc(O)cc1 was run?
**A.** 10.1% (inactive)

**Q.** For Cc1ccc(NS(=O)(=O)c2cc3c(cc2/C=C/c2ccccc2)NC(=O)CO3)cc1C, which “activity change, negative = inhibition” value is on record?
**A.** 11% (inactive)

**Q.** How did the “activity change, negative = inhibition” value turn out when COc1cccc(NS(=O)(=O)c2ccc3c(c2)CCC(=O)N3)c1 was run?
**A.** -2.76% (inactive)

**Q.** Cc1ccc2nc(-c3ccc(C)o3)c(Nc3ccc4c(c3)OCO4)n2c1 was tested. Which “activity change, negative = inhibition” value did it give?
**A.** -10.7% (inactive)

**Q.** For Cc1cc(C)n2c(Nc3ccccc3)c(-c3ccc(C)o3)nc2n1, which “activity change, negative = inhibition” value is on record?
**A.** 1.14% (inactive)

**Q.** With O=C1c2ccccc2C(=O)N1c1cccc(O)c1 as the compound, how does the “activity change, negative = inhibition” value read?
**A.** -8.63% (inactive)

**Q.** How did the “activity change, negative = inhibition” value turn out when Cc1ccc(NS(=O)(=O)c2ccc3c(c2)n(C)c(=O)n3C)cc1C was run?
**A.** 3.57% (inactive)

**Q.** Which “activity change, negative = inhibition” value does the source give for CCCCN1C(=O)c2ccccc2C1=O here?
**A.** -2.93% (inactive)

**Q.** For COc1ccccc1OC1=NS(=O)(=O)c2ccccc21, which Potency is on record?
**A.** 4.31 µM (active)

**Q.** O=S1(=O)N=C(Oc2ccc(C(F)(F)F)cc2)c2ccccc21 was tested. Which Potency did it give?
**A.** 3.66 µM (active)

**Q.** For Cc1ccc(NS(=O)(=O)c2ccc3c(ccn3C)c2)cc1C, which “activity change, negative = inhibition” value is on record?
**A.** -11% (inactive)

**Q.** O=C1CCc2cc(S(=O)(=O)Nc3ccc4ccccc4c3)ccc2N1 was tested. Which “activity change, negative = inhibition” value did it give?
**A.** 19.4% (inactive)

**Q.** For O=C1c2ccccc2C(=O)N1Cc1cccnc1, which “activity change, negative = inhibition” value is on record?
**A.** -2.71% (inactive)

**Q.** How did the “activity change, negative = inhibition” value turn out when CCNc1cccc(S(=O)(=O)N2CCN(S(=O)(=O)c3ccc4c(c3)OCCO4)CC2)c1 was run?
**A.** 3.57% (inactive)

**Q.** For Cc1ccc(NS(=O)(=O)c2ccc3c(c2)CC(=O)N3C)cc1C, which “activity change, negative = inhibition” value is on record?
**A.** -0.237% (inactive)

**Q.** With Cc1cccc(NS(=O)(=O)c2ccc3c(c2)CCC(=O)N3)c1 as the compound, how does the “activity change, negative = inhibition” value read?
**A.** -10.1% (inactive)
